Mdm2-MdmX inh: disrupts the human Mdm2-MdmX interaction; O15151+Q00987; SaOS-2 split-luciferase Mdm2/MdmX complementation, luminescence; inhibition, % at 8 µM; 330,000 tested, 3% active; AID 485346;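 active means inhibition of at least 50% at 8 µM in the primary screen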
Target sequence (O15151 whole entry, looked up): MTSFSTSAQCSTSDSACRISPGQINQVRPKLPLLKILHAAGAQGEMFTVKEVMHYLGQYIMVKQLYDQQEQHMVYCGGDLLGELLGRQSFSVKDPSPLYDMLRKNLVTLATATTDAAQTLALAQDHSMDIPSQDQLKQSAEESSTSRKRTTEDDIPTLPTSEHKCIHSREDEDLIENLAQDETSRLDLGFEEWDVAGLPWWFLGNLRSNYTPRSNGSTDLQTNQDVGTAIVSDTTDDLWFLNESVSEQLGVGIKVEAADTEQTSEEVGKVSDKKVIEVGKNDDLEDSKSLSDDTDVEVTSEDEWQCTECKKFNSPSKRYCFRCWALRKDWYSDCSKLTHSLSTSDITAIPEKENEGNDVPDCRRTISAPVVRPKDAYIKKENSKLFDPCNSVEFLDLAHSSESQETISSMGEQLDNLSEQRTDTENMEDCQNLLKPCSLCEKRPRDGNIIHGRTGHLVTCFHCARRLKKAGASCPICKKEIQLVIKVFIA
Target sequence (Q00987 whole entry, looked up): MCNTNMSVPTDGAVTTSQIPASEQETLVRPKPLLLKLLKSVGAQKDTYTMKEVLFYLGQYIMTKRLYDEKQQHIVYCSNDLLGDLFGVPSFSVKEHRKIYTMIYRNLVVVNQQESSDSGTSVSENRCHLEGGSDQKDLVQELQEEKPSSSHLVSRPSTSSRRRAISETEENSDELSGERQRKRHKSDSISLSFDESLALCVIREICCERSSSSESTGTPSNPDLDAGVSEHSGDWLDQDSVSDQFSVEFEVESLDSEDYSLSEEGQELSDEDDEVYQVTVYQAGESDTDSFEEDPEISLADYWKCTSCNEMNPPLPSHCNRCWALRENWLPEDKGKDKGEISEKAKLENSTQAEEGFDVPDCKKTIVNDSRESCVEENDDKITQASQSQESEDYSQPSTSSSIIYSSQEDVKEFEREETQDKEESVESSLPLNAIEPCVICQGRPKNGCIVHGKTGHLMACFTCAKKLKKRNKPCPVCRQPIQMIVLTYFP
CSC inhib: cancer stem cell inhibition; cancer stem cell-like cells viability, luminescence; inhibition, % at 7.5 µM; 300,000 tested, 1.1% active; AID 2717; in the data active means inhibition above about 75%; tested in HMLE shEcad cells
aSyn UTR inh: MLPCN primary screen, SNCA 5' untranslated region; alpha-synuclein 5'UTR reporter, inhibitor activity; inhibition, % (tested at 7.5 µM); 300,000 tested, 0.82% active; AID 1813; in the data active means inhibition above about 60%;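 further: H4 neuroglioblastoma cells stably carrying SNCA 5'UTR luciferase fusion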
Jurkat NFkB inh: inhibitors of the PMA/ionomycin-induced NF-kB reporter in Jurkat cells; PMA/ionomycin-induced NF-kB luciferase reporter, luminescence; inhibition, % at 4 µM; 330,000 tested, 0.53% active; AID 435003; in the data active means inhibition above about 50%
Gli-Sufu antag: Gli-Sufu pathway antagonism | Sufu-KO-LIGHT fibroblasts, Gli luciferase reporter luminescence | inhibition, % at 5 µM | 340,000 tested, 0.74% active;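 active means inhibition above about 55%, limit read from the data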
697 NFkB inh: lowers PMA/ionomycin-induced NF-kB signal in 697 B cells; 697 B-cell NF-kB luciferase reporter, 16 h; inhibition, % at 4 µM; 330,000 tested, 0.33% active; AID 435022; in the data active means inhibition above about 35%
Mdm2 MdmX conf: human Mdm2/MdmX binding inhibition, confirmed | shares compounds with Mdm2-MdmX inh | luminescent assay | inhibition, % at 8 µM | 10,000 tested, 55% active | AID 489028; in the data active means inhibition above about 40%
FLuc counter: full-length luciferase inhibition in Mdm2/MdmX counter-screen; shares compounds with Mdm2-MdmX inh; inhibition, % at 8 µM; SaOS-2 full-length luciferase counterscreen, luminescence; 6,200 tested, 77% active;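 active means mean inhibition at 8 µM reaching about 37%, which flags the compound as non-specific, limit read from the data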;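 further: p53-null SaOS-2 cells with luciferase driven by a doxycycline-inducible promoter; compound on cells about two nights before reading with doxycycline added after day one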
Large screens that a line does not name were inactive (follow-up assays come after a bar, where shown). Shown are actives, neighbours in structure and some others; about 4.5% of the full set was active somewhere.

COc1ccc(N=c2oc3ccc(OC)cc3cc2-c2nc3ccccc3[nH]2)cc1	Mdm2-MdmX inh 92.7 | Mdm2 MdmX conf inactive
C[C@@H]1CN([C@@H](C)CO)C(=O)c2cc(NC(=O)Nc3ccc(F)cc3)ccc2O[C@@H]1CN(C)Cc1ccc(Oc2ccccc2)cc1	Mdm2-MdmX inh 94.3, CSC inhib 137.4 (no result: aSyn UTR inh) | Mdm2 MdmX conf inactive
CC1CCCCC1NC(=O)C1CCC(CNS(=O)(=O)c2cccc3cccnc23)CC1 (stereo not drawn)	none
CCN(CC)c1ccc2c(C)c(Cl)c(=O)oc2c1	none
Cc1nnc(N2C(=O)C(=O)/C(=C(/O)c3ccc4c(c3)OCCO4)C2c2ccc(F)cc2)s1 (stereo not drawn)	none
COc1cc(OC)cc(-c2sc3ccc(OC)cc3c2-c2ccc(OCCN3CCCCC3)cc2)c1	Mdm2-MdmX inh 63 (no result: CSC inhib, aSyn UTR inh, Jurkat NFkB inh) | Mdm2 MdmX conf inactive
O=C1N(c2ccccc2C(F)(F)F)O[C@]1(c1ccccc1)C1CCCCC1	Mdm2-MdmX inh 85 (no result: aSyn UTR inh) | Mdm2 MdmX conf 62 | FLuc counter 51
COC(=O)c1ccc(COC(=O)c2ccc(CS(=O)(=O)c3ccc(C)cc3)cc2)cc1	none
Cc1ccc(C(=O)Nc2ccccc2SCC2CSc3nc4ccccc4c(=O)n32)cc1 (stereo not drawn)	Mdm2-MdmX inh 70.3 | Mdm2 MdmX conf 46.5 | FLuc counter 55.3
COc1cc(C#Cc2c(-c3cncn3C)n(C)c3ccc(-c4ccc(OC)c(OC)c4)cc23)cc(OC)c1	Mdm2-MdmX inh 52 (no result: aSyn UTR inh) | Mdm2 MdmX conf inactive
CCOc1ccc(Nc2ncnc3ccc([N+](=O)[O-])cc23)cc1	Mdm2-MdmX inh 68.7 | Mdm2 MdmX conf 71.0 | FLuc counter 53.0
CCOc1cccc(C(=O)Nc2ccc3oc(-c4cccnc4)nc3c2)c1	none
CCCCCCSc1ccc(-c2nc3cc(C)ccn3c2NC2CCCCC2)cc1	Mdm2-MdmX inh 51 (no result: aSyn UTR inh) | Mdm2 MdmX conf inactive
Cc1ccc2nc(NC(=O)CSc3nc(=O)n(CCN(C)C)c4c3CCCC4)sc2c1	Mdm2-MdmX inh 65 | Mdm2 MdmX conf 49 | FLuc counter 71
COc1ccc(S(=O)(=O)N2CCC(Cc3ccccc3)CC2)cc1NC(C)=O	none
CCN(CC(=O)Nc1ccc2c(c1)OCCO2)c1nc(-c2cccnc2)nc2ccccc12	none
CCNc1nc(NCC)n2c(SCC(=O)c3ccccc3Cl)nnc2n1	none
O=C(c1cccc(Cl)c1)c1nn(-c2ccccc2)c(=O)cc1C(F)(F)F	Mdm2-MdmX inh 77 | Mdm2 MdmX conf inactive
CCN(CC)C(=O)[C@H]1C[C@H](CC(=O)NCC23CC4CC(CC(C4)C2)C3)C(=O)N2CCc3c([nH]c4ccc(Cl)cc34)[C@]12C	none (no result: CSC inhib, aSyn UTR inh, Jurkat NFkB inh)
COc1ccc(-c2cc(-c3cccs3)c(C#N)c(SCC(=O)NCc3ccccc3OC)n2)cc1	Mdm2-MdmX inh 84 | Mdm2 MdmX conf inactive
Cn1cc(SCC(=O)Nc2nc3ccccc3s2)c2ccccc21	Mdm2-MdmX inh 78 | Mdm2 MdmX conf 67 | FLuc counter 62
CC1=Nc2ccccc2N=C(NC(=O)c2ccccc2)C1c1ccccc1 (stereo not drawn)	none
O=C(CCN1C(=O)/C(=C\c2cccs2)SC1=S)NC1=NCCS1	none
O=C(NNC(=O)C1CCN(S(=O)(=O)c2ccccc2)CC1)c1ccccc1O	none
CCCC(=O)N1CCN(c2ccc(NC(=O)c3cc4ccccc4o3)cc2Cl)CC1	Mdm2-MdmX inh 100, CSC inhib 90 | Mdm2 MdmX conf 59 | FLuc counter inactive
COC(=O)c1cc(=O)n(CCc2ccc(OC)c(OC)c2)c(=Nc2ccc(F)c(Cl)c2)s1	Mdm2-MdmX inh 84, CSC inhib 110 | Mdm2 MdmX conf inactive
COc1ccc(-c2ccc(OC)c([C@H]3[C@H]4C=CC[C@@H](C)[C@@H]4C(=O)N3Cc3ccccc3)c2)cc1OC	Mdm2-MdmX inh 58 | Mdm2 MdmX conf inactive
O=C1C(=O)N(c2nccs2)C(c2ccccc2)/C1=C(\O)c1ccc2c(c1)OCCO2 (stereo not drawn)	Mdm2-MdmX inh 74.4 (no result: Gli-Sufu antag) | Mdm2 MdmX conf 88.2 | FLuc counter inactive
Cc1ccc(C)c(C(=O)COC(=O)CCN2C(=O)C3C4CCC(C4)C3C2=O)c1 (stereo not drawn)	none (no result: CSC inhib)
COc1cc2ncnc(N[C@H](C)c3ccccc3)c2cc1OC	none (no result: CSC inhib)
COCCOC1CCN(C(=O)c2cc(COc3ccc(-n4cncn4)cc3)on2)CC1	none
O=C(c1c(F)c(F)c(F)c(F)c1F)N1CCN(c2cccc(C(F)(F)F)c2)CC1	Mdm2-MdmX inh 58 | Mdm2 MdmX conf inactive
COC(=O)C1(C)NC(c2ccc(O)cc2)C2C(=O)N(c3ccc(C)cc3)C(=O)C21 (stereo not drawn)	none
Cc1ccccc1S(=O)(=O)Cc1ccc(C(=O)NCc2ccco2)o1	none
Cc1ccc(C)c(NC(=S)NC(NC(=O)N(C)C)C(Cl)(Cl)Cl)c1 (stereo not drawn)	none
Cc1ccc2[nH]c(=O)c(CN(Cc3ccccc3Cl)C(=O)N3CCOCC3)cc2c1	none
C=C(C)C1CC=C(C)/C(=N/NC(=O)COc2cccc3ccccc23)C1 (stereo not drawn)	none
Cc1ccc(-c2c3c(nc4sc(C(N)=O)c(N)c24)CCCC3)o1	none
COc1cc(/C=C(\C#N)c2[nH]nc(N)c2C#N)cc(OC)c1O	Mdm2-MdmX inh 65 | Mdm2 MdmX conf inactive
O=C1CN(C(=O)COC(=O)c2ccc(Cl)c(S(=O)(=O)N3CCCCC3)c2)c2ccccc2N1	none (no result: aSyn UTR inh)
O=C(N/N=C/c1ccoc1)c1ccccc1F	none
CCOc1ccc(S(=O)(=O)NCC2(N3CCCCC3)CCCCC2)cc1	none (no result: CSC inhib, aSyn UTR inh)
CN(C)C(CNS(=O)(=O)c1ccc(Cl)cc1F)c1ccco1 (stereo not drawn)	none (no result: aSyn UTR inh)
O=C(CN1C(=O)c2cccc3cccc(c23)C1=O)N1CCN(c2ccccn2)CC1	Mdm2-MdmX inh 50 | Mdm2 MdmX conf inactive
CC(C)(C)c1ccc(S(=O)(=O)/N=C2\C=C(NS(=O)(=O)c3ccccc3)C(=O)c3ccccc32)cc1	none
Nc1[nH]nc2nc3ccccc3cc12	none
O=C(Nc1ccncc1)c1ccccc1F	Mdm2-MdmX inh 51.3 | Mdm2 MdmX conf inactive
CCc1c(C#N)c(SCCC(=O)Nc2ccc(F)cc2)nc2c1C(=O)CC(C)(C)C2	Mdm2-MdmX inh 55.5 | Mdm2 MdmX conf inactive
N#CCCN(C(=O)COC(=O)c1nc(Cl)ccc1Cl)c1ccccc1	none
COc1ccc(N2C(=O)C(CN3CCN(C)CC3)C2c2ccccc2)cc1 (stereo not drawn)	none
